# Laboratory results published in PubChem BioAssay AID588342 (National Center for Advancing Translational Sciences (NCATS), 2011).
# In all, about 360,000 compounds went through this assay and about 25,000 (6.9%) were called active. About 9% were inconclusive and are not listed. The sample as a whole holds a higher share of actives than the screen did. A number with no mark means an inactive call. Calls come from the whole dose curve; as a rule, active = well fitted inhibition curve with a large enough effect; inconclusive = small, poorly fitted or top-dose-only effect; inactive = flat fitted curve, though single readings scatter.
# Molecular target: Luciferin 4-monooxygenase (Photinus pyralis) (UniProt P08659)
# Assay: qHTS profiling assay for firefly luciferase inhibitor/activator using purifed enzyme and Km concentrations of substrates (counterscreen for miR-21 project); note: nearly all actives have a fitted effect of over 55% in size;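 for activity change, negative = inhibition: plate controls were vehicle for no effect and reference inhibitor for full effect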
# Details: purified FLuc, luminescence inhibition; series mostly up to 57.5 µM; activity change, negative = inhibition: at the top concentration
# Outline: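 Purified P. pyralis luciferase, 10 nM final, with Km-level 10 uM D-luciferin and 10 uM ATP in 50 mM Tris acetate pH 7.5, 10 mM Mg acetate, 0.01% Tween-20, 0.05% BSA; 6-point qHTS titration about 60 µM downward; luminescence read.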
# Potency is the fitted concentration of half-maximal effect.
# Chain of Luciferin 4-monooxygenase (Photinus pyralis) (P08659 whole entry, looked up): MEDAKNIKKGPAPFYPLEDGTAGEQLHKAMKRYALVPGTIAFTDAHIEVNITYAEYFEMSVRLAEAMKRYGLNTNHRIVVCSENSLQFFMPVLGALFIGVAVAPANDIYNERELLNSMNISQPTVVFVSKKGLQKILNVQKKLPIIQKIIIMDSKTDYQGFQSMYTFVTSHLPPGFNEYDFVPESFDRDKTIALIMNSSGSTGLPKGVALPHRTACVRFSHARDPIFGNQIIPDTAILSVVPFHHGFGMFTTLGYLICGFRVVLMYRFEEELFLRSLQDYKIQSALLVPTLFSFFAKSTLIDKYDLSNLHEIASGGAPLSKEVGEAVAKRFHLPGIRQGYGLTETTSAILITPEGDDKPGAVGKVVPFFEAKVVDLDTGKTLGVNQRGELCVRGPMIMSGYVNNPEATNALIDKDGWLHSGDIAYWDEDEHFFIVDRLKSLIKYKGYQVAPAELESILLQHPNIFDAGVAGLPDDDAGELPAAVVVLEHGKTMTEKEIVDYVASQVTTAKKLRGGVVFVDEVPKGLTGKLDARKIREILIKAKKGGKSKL
Compound,"activity change, negative = inhibition [%]",Potency
CCOc1ccccc1NC(=O)CN1CCCN(Cc2cccc(Cl)c2)S1(=O)=O,-10.8,
COc1cc(/C=N/Nc2nc3ccccc3s2)ccc1O,,2.39 µM (active)
COc1ccccc1OCC(=O)Nc1nnc2n1CCS2,-1.03,
Cc1ccc(C(=O)Nc2ccccc2F)cc1S(=O)(=O)N1CCOCC1,-1.59,
CCN(CC)c1ccc(/C=N/NC(=O)c2cnccn2)c(O)c1,,9.53 µM (active)
Cn1c(NN)nc2sc3c(c2c1=O)CCC3,1.61,
COc1cccc(CNC(=O)CN2C(=O)NC(Cc3ccccc3)(c3ccccc3)C2=O)c1 (stereo not drawn),0.778,
O=C(Cn1ncn2nc(-c3cccs3)cc2c1=O)NCc1cccc(Br)c1,-13.8,
CC(C)C(=O)Nc1nnc(Sc2ccc(N(C)C)cc2)s1,0.449,
NC(=O)CC[C@@H]1NC(=O)[C@@H]2CCCN2C(=O)c2cc([N+](=O)[O-])cc(F)c2NCCC[C@@H](C(N)=O)NC1=O,-0.328,
Cn1c(S(=O)(=O)O)nc2ccccc21,7.69,
O=C(O[C@@H]1[C@H](Cc2ccccc2)NS(=O)(=O)[C@H]2C[C@@H]3C=C[C@]12O3)c1ccccc1Br,-0.0997,
CCc1ccc(Oc2coc3cc(O)ccc3c2=O)cc1,,23.9 µM (active)
COc1ccc(/C=C2\SC(=O)N(CCC(=O)NCCCn3ccnc3)C2=O)cc1,,13.5 µM (active)
CC1CCc2noc(NC(=O)c3ccc([N+](=O)[O-])cc3)c2C1 (stereo not drawn),-12,
Cc1cc(C)cc(NC(=O)c2cnc3sc(N4CCCC4)nn3c2=O)c1,-2.76,
O=C(/C=C\c1ccc2c(c1)OCO2)NC1(C(=O)Nc2ccc3c(c2)OCCO3)CCCCC1,-3.09,
CC(CO)NCC12CC3CC(CC(C3)C1)C2 (stereo not drawn),0.574,
COc1ccc(-c2c(C#Cc3ccccc3)c3ccccc3n2C)cc1,,12 µM (active)
CN(Cc1cc2cc(F)ccc2[nH]1)Cc1nc(-c2cnccn2)no1,1.36,
COc1ccc(Cl)cc1C(=O)OCC(=O)NCc1cccs1,-0.894,
CCOC(=O)c1ccc(NC(=O)C2CC(=O)N(c3ccc4c(c3)OCCO4)C2)cc1 (stereo not drawn),4.6,
CCOc1ccc(NC(=O)CC2C(=O)N(c3cccc(OC)c3)C(=O)N2C2CCCCC2)cc1 (stereo not drawn),-4.52,
Cc1cccc(CSc2nnc(C)c(=O)n2N)c1,5.06,
Cc1ccc(COc2ccc(/C=N/NC(=O)CN3CCCCC3)cc2)cc1,-13.2,

Compound,"activity change, negative = inhibition [%]",Potency
CCOc1ccc(/C=N/NC(=O)C(C)Sc2ccccn2)cc1OCC (stereo not drawn),-1.41,
O=C(Cn1c(=O)nc(-c2ccccc2)c2cc(Cl)ccc21)NCc1ccc(Cl)cc1,3.37,
Cc1cccc(NC(=O)Cn2c(C(F)(F)F)nc3ccccc32)c1C,3.57,
COc1ccc(CNC(=O)C(=O)N2CCC3(CC2)OCCN3S(=O)(=O)c2ccc(C)cc2)cc1,-1.75,
CN1CCN(S(=O)(=O)c2ccc(NC(=O)C3CCCO3)cc2)CC1 (stereo not drawn),4.41,
CC(C)Oc1ccc(S(=O)(=O)N2CCOCC2)cc1NC(=O)C1CCCC1,0.0682,
COc1ccc(-c2noc(C(C)NS(=O)(=O)c3ccc(NC(C)=O)cc3)n2)cc1 (stereo not drawn),-1.43,
COc1cc(C(C)=O)ccc1OC(=O)CN1C(=O)c2ccccc2C1=O,-1.95,
Cc1ccc(-n2c(C)cc(/C=N\NC(=O)CC(=O)NC(C)C)c2C)cc1,,13.5 µM (active)
Cc1ccc(NC(=O)CN2c3ccccc3S(=O)(=O)c3ccccc32)cc1F,-14.8,
O=C(NCCCO)c1nn(-c2ccc(Cl)cc2)nc1CO,-18.3,
O=c1cc(COc2cccc(C(F)(F)F)c2)nc2sc3c(n12)CCCC3,4.49,
CCn1nccc1C(=O)Nc1ccc(S(=O)(=O)NC23CC4CC(CC(C4)C2)C3)cc1,-16.5,
O=C(Nc1cc(C(F)(F)F)ccc1Cl)c1cc2nc3c(c(C(F)(F)F)n2n1)CCCC3,,2.69 µM (active)
COc1ccccc1CNC(=O)C1CCN(C(=O)[C@@H]2Cc3ccccc3CN2)CC1,-0.16,
CC(=O)N1c2ccccc2CC1C(=O)N1CCN(c2ccc(F)cc2)CC1 (stereo not drawn),-0.433,
Cc1ccc2oc(=O)c3cnn(CC(=O)N4CCN(c5cccc(Cl)c5)CC4)c3c2c1,0.67,
O=C1CCCc2c1nc(-c1cccc(Cl)c1)n2O,-0.28,
Cc1cccc(-n2ncc3c(N4CCc5ccccc54)ncnc32)c1,,0.536 µM (active)
CCCNC(=O)CCC(=O)N1Cc2ccccc2Oc2ncccc21,-0.325,
CC(=O)Nc1ccc(S(=O)(=O)Nc2cccc(NC(=O)C(C)(C)C)c2)cc1,0.526,
CCOc1ccc(C(=O)Nc2ccc(CN3CCOCC3)cc2)cc1Cl,,7.57 µM (active)
O=S(=O)(Nc1ccc2nc(N3CCOCC3)sc2c1)c1ccccc1,,21.3 µM (active)
OC1CCCN(c2ncnc3c2nnn3Cc2c(F)cccc2Cl)C1 (stereo not drawn),-13.1,
Cc1ccc(/C=N/NC(=O)C(NC(=O)c2ccccc2)c2n[nH]c(=O)c3ccccc23)cc1 (stereo not drawn),,19 µM (active)

Compound,"activity change, negative = inhibition [%]",Potency
Cc1ccc(C(=O)NNC(=O)c2ccncc2)cc1S(=O)(=O)N1CCCCC1,-0.932,
COc1ccc(NC(=O)c2ccc3nc(CCc4ccccc4)oc3c2)c(OC)c1,-16.3,
Cc1ccc2c(c1)N(C(=O)Nc1ccc(Br)cc1F)CCO2,0.456,
CN1/C(=C\C=C2\N=C(c3ccc(F)cc3)OC2=O)C(C)(C)c2ccccc21,-15.8,
Cc1ccnc(NS(=O)(=O)c2ccc(NC(=O)c3ccc(S(=O)(=O)N(C)C)cc3)cc2)n1,-7.16,
CCOC(=O)C1=C(c2ccccc2)N=C2SCC(=O)N2C1c1ccc(O)c(OC)c1 (stereo not drawn),-1.7,
C/C(=N\Nc1nc(N2CCOCC2)nc(N2CCOCC2)n1)c1ccc([N+](=O)[O-])cc1,-3.17,
Cc1cc(CN(C)C(=O)c2cc(COc3ccc(C)c(C)c3)on2)n[nH]1,,2.39 µM (active)
COc1cc(C(=O)Nc2ccc(-n3c(C)nc4ccccc4c3=O)cc2)cc(OC)c1OC,-0.586,
COc1ccccc1-c1noc(CSc2nc(C)cc(=O)[nH]2)n1,-15.8,
Cc1ccccc1OCc1nnc(SCC(=O)N2c3ccccc3Sc3ccc(Cl)cc32)o1,2.4,
Clc1ccc(Nc2nc(-c3cccs3)cs2)nc1,,1.51 µM (active)
CCCOc1ccc(C(=O)NCCc2ccccc2)cc1,,1.07 µM (active)
O=S(=O)(NCCS(=O)(=O)N1CCN(c2ccccc2)CC1)c1ccc(Cl)cc1,0.0657,
CC12CCC(=O)N1C(C(=O)Nc1ccc(F)c(F)c1F)CS2 (stereo not drawn),-0.97,
CCOc1ccc2nc(N3CCCC(C(=O)Nc4cc(C)ccc4C)C3)sc2c1 (stereo not drawn),,2.39 µM (active)
O=C(Cc1ccc(Cl)cc1)NCC(c1cccs1)S(=O)(=O)c1ccc(Cl)cc1 (stereo not drawn),-14.2,
Nc1ccccc1Sc1cc(Cl)nnc1Cl,4.42,
Cc1ccc(C)c(CNC(=O)c2cc3ccccn3n2)c1,-5.12,
COc1ccccc1N1CCN(C(=O)CSc2ncnc3c2cnn3-c2ccc(C)c(C)c2)CC1,,8.49 µM (active)
COC(=O)CC1=NN(c2nc(C)cc(C)n2)C(=O)C1,-2.4,
Cc1cc(O)c(C(c2ccccc2)N2CCN(c3ccccc3F)CC2)c(=O)n1Cc1ccco1 (stereo not drawn),-13.9,
O=S(=O)(c1cccs1)N1CCN(CCOc2ccccc2)CC1,-0.715,
COc1ccc2ncc3c(-c4ccc(C)c(C)c4)nn(CC(=O)NC4CCCC4)c3c2c1,-4.06,
CC(=O)Nc1ccc(SC[C@H](Cc2ccccc2)N2CC[C@@H](C)CCC2=O)cc1,4.86,

Compound,"activity change, negative = inhibition [%]",Potency
COc1ccc(Br)cc1C1CC(=O)Nc2c1c(C)nn2-c1nc(C)cc(C)n1 (stereo not drawn),-8.06,
COC(=O)C1=C(C)N(c2ccc(Br)cc2)C(=O)/C1=C\c1ccco1,-2.45,
O=C(CN1CCSc2ccccc21)N1CCN(c2ccccc2)CC1,-5.65,
COc1ccc(NC(=O)CSc2nnc(C3CC3)n2C)cc1S(=O)(=O)N1CCCCC1,5.35,
CS/C(=C\C(=O)c1ccco1)Nc1ccccc1Cl,,3.79 µM (active)
CC(C)(C)[Si](OCC[C@@H]1C[C@@]1(C)[C@@H](NP(=O)(c1ccccc1)c1ccccc1)c1ccccc1)(c1ccccc1)c1ccccc1,1.82,
COC(=O)c1cn(CC(=O)NCc2cccs2)c2ccccc12,-12.6,
CCOc1cccc(NC(=O)CC#N)c1,3.03,
CCOC(=O)c1c(NC(=O)/C=C/c2ccco2)sc(C)c1C,-11,
COc1ccc(-c2nn3c(=O)cc(CN4CCN(C(=O)c5ccc(OC)c(OC)c5)CC4)nc3s2)cc1,-1.63,
COc1ccc(NC(=O)CSc2ncnc3[nH]ncc23)cc1,-2.98,
Cc1ccc2c(c1)c1c(c(=O)n(-c3ccccc3)c(=O)n1CC(=O)c1ccc(Cl)cc1)n2C,-3.33,
O=C(CCc1ccccc1)Nc1cccc(-c2nnc(-c3ccco3)o2)c1,-2.35,
Cc1ccc(C)c(N2CCN(S(=O)(=O)c3ccc4c(c3)C(C(C)C)C(=O)N4)CC2)c1 (stereo not drawn),-12.1,
O=C(C1CCN(CC2CCCCC2)CC1)N1CCCC1,6.5,
Cc1ccc(OS(=O)Nc2cccc3nccnc23)cc1 (stereo not drawn),-1.56,
CC(=O)CSc1nnc(CSc2ncccn2)n1C1CCCCC1,-0.437,
COc1ccc(CCNC(=O)c2cc3cccc4c3n2CC(C)S4)c(OC)c1OC (stereo not drawn),-16.9,
COc1ccc(S(=O)(=O)Nc2ccccc2C(=O)N2CCCC2)cc1C,-1.28,
Cc1ccc(Cl)c(NC(=O)CN2CCN(C=O)CC2)c1,-0.796,
CCOc1cccc(/C=N/N2C(=O)CSC2=S)c1O,,21.3 µM (active)
CCN(CC)c1ccc(C(=O)Nn2c(C)nc3ccccc3c2=O)cc1,-4.86,
O=C(NCCOc1ccccc1Cl)C(=O)Nc1ccccc1,-13.2,
